Compounds without any hit were thinned out: in the full panel of roughly 83,000, 20% have a hit.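 Single-dose data. Exposure time 48 hours. Values below 10 considered active.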 A number with no mark means an inactive call. Active and inactive are the calls of the source.
Test system: MDA-MB-231 breast
Assay: NCI-60 one-dose screen, 48 h (100 = growth as untreated, 0 = no growth, -100 = all killed)
Conditions: 10 µM unless noted

Compared with `CCOc1ccccc1/C=N\Nc1ccc(S(=O)(=O)c2ccc(N/N=C/c3ccccc3OCC)cc2)cc1`, `O=C(Nc1ccccc1)Nc1ccc(C(=O)/C=C/c2ccc(N3CCCC3)cc2)cc1` is lower in growth: 87.8% for the first, 56.8% for the second.

First: Nc1ccc(Cl)c([N+](=O)[O-])c1
Second: CCOC(CNC(=O)c1cccc([N+](=O)[O-])c1)OCC
The growth of the first is higher: 107% for the first, 92.9% for the second.

First: Oc1ccc(N=Nc2nccs2)c(O)c1
Second: N=C(N)c1ccc(-c2ccc(-c3ccc(-c4cccs4)s3)s2)cc1F
The growth of the first is lower: 54.9% for the first, 91.2% for the second.

First: O=C(N[C@@H]1CCCc2ccccc21)[C@H](CCC(=O)N1CCN(C2CCCCC2)CC1)N1C(=O)[C@@H](N2C(=O)OC[C@@H]2c2ccccc2)[C@H]1/C=C/c1ccccc1
Second: CCCCC1COc2cccc3c2N1C=C/C3=C\C(=O)n1ccc2ccccc21 (stereo not drawn)
The growth of the first is lower: 16.4% for the first, 85.1% for the second.

Going from `Cc1ccc(NC(=S)/N=c2/n(-c3ccccc3)nc3n2CCN3C2=NCCN2)cc1` to `CCN(CC)c1ccc(/C=C/c2ccc3cc(C)ccc3[n+]2CC)cc1`, the growth falls from 92.9% to 21.3%.

Going from `COc1cc(C)cc2oc3oc(=O)c(-c4nc5ccccc5s4)cc3c(=O)c12` to `COc1cc(C)cc2oc3oc(=N)c(C(=O)c4ccccc4)cc3c(=O)c12`, the growth rises from 95.1% to 98.2%.

First: O=c1c2c3c(sc2n2cnnc2n1Cc1ccccc1)CCCC3
Second: Nc1nnc(CSc2nnc3n(Cc4ccccc4)c(=O)c4c5c(sc4n23)CCCC5)s1
The growth of the first is higher: 96.6% for the first, 76.5% for the second.

First: COc1cc2c(c(OC)c1)C1c3cc(OC)ccc3NC(=O)N1CC2 (stereo not drawn)
Second: CCNc1cc2c(cc1Br)-c1ccccc1C2=O
The growth of the first is lower: 66.5% for the first, 73.2% for the second.

Compared with `COc1ccc(/C=C/C=C\C(=O)c2ccc(-n3ccnc3)cc2)cc1`, `C[n+]1c(-c2ccccc2)c2cc(N)ccc2c2ccccc21` is lower in growth: 94% for the first, 70.8% for the second.

First: C/C=C/C1OC23CCCCC2C(C#N)(C(=N)O3)C1(C#N)C#N (stereo not drawn)
Second: CCOC(=O)c1nn(C2CCCCO2)c2ccc(NC(=O)CN3CCCC3)cc12 (stereo not drawn)
The growth of the first is higher: 110% for the first, 104% for the second.

First: O=S(=O)(NCc1ccccc1)c1ncnc2nc[nH]c12
Second: CCCSc1nc(N)nc2nc[nH]c12
The growth of the first is higher: 107% for the first, 104% for the second.

Going from `CS(=O)(=O)c1cccnn1` to `O=C1CC(c2ccccc2)Cc2nc3ccc(Br)cc3cc21` (stereo not drawn), the growth falls from 102% to 13.2%.

Work on `C1=C[C@H]2O[C@@H]1c1ccc3[nH]ccc3c12` yielded a growth of 93.4%.

With `CC[C@]12C=CCN3CC[C@@]4(c5ccc(OC)cc5N(C)[C@H]4[C@@](O)(C(=O)OC)[C@@H]1OC(=O)CCC(=O)N[C@H](Cc1c[nH]c4ccccc14)C(=O)OC)[C@@H]32` the growth was -71% [100 µM] (active).
With `CC(=O)OC[C@]12CC[C@@H]([C@@H](C)C(N)=O)[C@@H]1[C@H]1CC[C@@H]3[C@@]4(C)CC[C@H](OC(C)=O)C(C)(C)[C@@H]4CC[C@@]3(C)[C@]1(C)CC2` the growth was -88.6% [100 µM] (active).
In the case of `CCN(CC)c1ccc2cc(NC(=O)OCCNC(=O)CCNC(=O)[C@H](CC(C)C)NC(=O)C(C)(C)NC(=O)C(C)(C)NC(=O)[C@H](CC(C)C)NC(=O)CCNC(=O)C(C)(C)NC(=O)[C@H](CC(C)C)NC(=O)CCNC(=O)[C@@](C)(CC)NC(=O)[C@H](C)NC(=O)CCNC(=O)C(C)(C)NC(=O)[C@H](C)NC(=O)[C@@H]3CCCN3C(=O)[C@@](C)(CC)NC(=O)[C@H](Cc3ccccc3)NC(=O)C3CCCN3C(=O)C(C)(C)NC(=O)C3CCCN3C(=O)C(C)(C)NC(C)=O)c(=O)oc2c1` (stereo partly drawn), the growth is reported as -83.2% (active).
With `CCCCCCCCCCCCCC[n+]1cccc(C(N)=O)c1` the growth was -22.9% (active).
`Fc1cc2[nH]ncc2c2c3c(c(-c4cn[nH]c4)nc12)CCCC3` was tested, and the growth was 3.56% (active).
For `c1cc2ccc1CNCCN1CCNCc3ccc(cc3)Oc3ccc(cc3)CNCCN(CCNCc3ccc(cc3)O2)CCNCc2ccc(cc2)Oc2ccc(cc2)CNCC1`, the growth was -87% (active).
With `C[C@H]1[C@H](C)CC[C@]2(C(=O)O)CC[C@]3(C)C(=CC[C@@H]4[C@@]5(C)C/C(=C/c6cccnc6)[C@H](O)C(C)(C)[C@@H]5CC[C@]43C)[C@H]12` the growth was -17.6% [100 µM] (active).

In the case of `O=c1cc(-c2ccccc2)oc2cc(OCc3cn(Cc4ccc(F)cc4)nn3)cc(O)c12`, the growth is reported as 12% [100 µM].

From PubChem BioAssay (NCI)
